The structures appear in SMILES notation. Hit rate of the full screen: of about 1,800 compounds, about 410 (23%) were called active. The rule behind the calls is not given here. These entries were drawn from the full list. Results with a measured potency or affinity are listed apart.

The test is described as follows: Vero cell cytotoxicity, cytotoxicity control for flavivirus capping enzyme inhibitors (AID 588742). The note with it: Vero cells viability, cytotoxicity counter-screen; series mostly up to 40 µM; viability: at the top concentration. Background: The purpose of a counterscreen is to sort out artefacts and off-target activity.
On to `CCOC(=O)c1ccc2c(c1)n(CCO)c(C)[n+]2CC`, for which the viability (as a rule, a read-out of living cells in per cent, often relative to untreated cells) is 100% (inactive).
Under `Cc1cccc2cc(C#N)c(N3CCC(O)CC3)nc12` stands 93.1% (inactive); under `COc1cccc(N2C(=O)CC(Nc3ccc(N4CCOCC4)cc3)C2=O)c1` (centres undefined), 98.2% (inactive); under `Cc1cc(C(C2C(=O)CC(C)(C)CC2=O)C2C(=O)CC(C)(C)CC2=O)cc(C)c1OC(F)F`, 103% (inactive).
The result for `O=C(/C=C/c1ccccc1)n1cnnc1SC/C=C/c1ccccc1` reads 98.6% (inactive); that for `O=C(O)c1cc(NCc2ccc(F)cc2)ccc1N1CCOCC1`, 100% (inactive); that for `COC(=O)CCC(=O)OC1(C)C(=O)C2=CN(C3CC3)C(c3ccc(OC)cc3)=CC2=C(Br)C1=O` (centres undefined), 98% (inactive).
As to `Cc1ccc(N2C(=O)C(Cl)=C(N3CCOCC3)C2=O)cc1Cl`, the “viability” value is 110% (inactive).
The result for `CCOc1cc(C(c2c(C)[nH][nH]c2=O)c2c(C)[nH][nH]c2=O)cc([N+](=O)[O-])c1O` reads 95.1% (inactive); that for `Cc1ccc(C)c(N=Cc2cc3c(cc2[N+](=O)[O-])OCO3)c1`, 95.3% (inactive); that for `O=[N+]([O-])c1cc2ccccc2c(O)c1O`, 102% (inactive).
The result for `O=C(O)c1cc([N+](=O)[O-])c(Sc2nc3ccccc3[nH]2)c([N+](=O)[O-])c1` reads 98.8% (inactive); that for `CCC1=NN2C(=N)/C(=C\c3ccc(OCc4cc(=O)n5nc(CC)sc5n4)c(OC)c3)C(=O)N=C2S1`, 97.3% (inactive); that for `Cc1c(C2CC(=O)N(c3ccccc3)C2=O)[nH]n(-c2ccccc2)c1=O` (centres undefined), 101% (inactive).
The result for `O=C(O)CCc1ccc(-c2ccc(Br)cc2)n1-c1ccc(O)cc1` reads 95% (inactive); that for `CCCOc1cccc(C2C(C(=O)c3cc4ccccc4o3)=C(O)C(=O)N2c2cc(C)on2)c1` (centres undefined), 87.3% (inactive).
Take `O=c1c2ccccc2nc2ccc(NCc3ccco3)nn12`: the “viability” value was 97% (inactive).
As to `Cc1nn(-c2ccccc2)c(Cl)c1/C=N/Nc1ccc(S(=O)(=O)Nc2ccccc2C(=O)O)cc1[N+](=O)[O-]`, the “viability” value was 90.9% (inactive).
Under `CCOc1cc(/C=N/Nc2ccc(S(=O)(=O)Nc3ccccc3C(=O)O)cc2[N+](=O)[O-])cc(Cl)c1O` stands 100% (inactive).
`C=CCOc1cccc(C2C(C(=O)c3ccc(C)o3)=C(O)C(=O)N2c2nccs2)c1` (centres undefined): the “viability” value was 93.2% (inactive).
The result for `O=C1C(C=NCc2ccco2)=C(O)c2ccccc21` reads 104% (inactive); that for `CC(C)C(C(=O)O)N1C(=O)/C(=C/C=C/c2ccco2)SC1=S` (centres undefined), 97% (inactive).
`CC(C(=O)O)N1C(=O)/C(=C/C=C/c2ccco2)SC1=S` (centres undefined): the “viability” value was 95.8% (inactive).
Take `Cc1ccc(S(=O)(=O)NN/C(=N/S(=O)(=O)c2ccccc2)c2ccccc2)cc1`: the “viability” value is 101% (inactive).
The result for `Cc1nn(-c2ccccc2)c2c1C(c1ccncc1)C(C#N)=C(N)O2` (centres undefined) reads 100% (inactive).
On to `CCn1nc([N+](=O)[O-])c(C(C#N)c2nc3ccccc3n2C)c(Cl)c1=O` (centres undefined), for which the “viability” value was 101% (inactive).
The result for `Cn1nc([N+](=O)[O-])c(C(C#N)c2nc3ccccc3n2C)c(Cl)c1=O` (centres undefined) reads 93.4% (inactive).
The result for `COC(=O)c1ccccc1N/C=C1\CCc2c(c(C)nn2-c2ccccn2)C1=O` reads 86.9% (inactive).
On to `CCc1sc(/C=C(/C#N)C(N)=S)cc1[N+](=O)[O-]`, for which the “viability” value was 102% (inactive).
For `Cc1ccc(-n2nc(C)c3c2OC(N)=C(C#N)C3c2ccco2)cc1` (centres undefined), the “viability” value was 98.1% (inactive).
Regarding `CCSc1nnc(NC(=O)c2nc(S(=O)(=O)Cc3ccc(F)cc3)ncc2Cl)s1`, the “viability” value is 95.4% [at 20 µM] (inactive).
Under `CCOC(=O)c1c(-c2ccc(-c3ccccc3)cc2)csc1NC(=O)C1C2CCC(O2)C1C(=O)O` (centres undefined) stands 83.1% (inactive).
Under `Cc1noc(C)c1C(=O)Nc1ccc(N(C)C)cc1` stands 106% (inactive); under `CCC(=O)OC1(C)C(=O)C=C2C=C(C3CC3)OC=C2C1=O` (centres undefined), 104% (inactive).
The result for `COc1ccc(/C=N/NC(=O)c2nnn(-c3nonc3N)c2CN(C)C2CCCCC2)cc1` reads 100% (inactive); that for `C#CCOc1c(Cl)cc(/C=C2/C(=O)ON=C2C)cc1OCC`, 102% (inactive).
Take `COc1cc(/C=C2\S/C(=N/S(=O)(=O)Cc3ccccc3)NC2=O)c([N+](=O)[O-])cc1OC`: the “viability” value was 107% (inactive).
Under `COc1ccc(S(=O)(=O)Nc2c(O)ccc3ccccc23)cc1OC` stands 102% (inactive); under `NC(=S)n1[nH]c(-c2ccc([N+](=O)[O-])cc2)c(N=Nc2ccccc2[N+](=O)[O-])c1=O`, 102% (inactive).
In the case of `CN1C(=O)/C(=C/c2ccc(C(=O)Nc3ccc(O)cc3C(=O)O)cc2)SC1=S`, the “viability” value was 93.6% (inactive).
Under `Cc1cccc(C)c1NC(=S)NC(=O)c1ccc(Br)o1` stands 83.4% (inactive).
For the molecule `CS(=O)(=O)c1ncc(Cl)c(C(=O)Nc2ccc(N3CCOCC3)cc2)n1`, the “viability” value is 92.7% (inactive).
For the molecule `CCC(CO)Oc1cc(NCc2cccc(C)c2)c2ncn(C(C)C)c2c1` (centres undefined), the “viability” value is 89% (inactive).
Under `CC1(C)CC(=O)C2=C(C1)c1c(ccc3ccccc13)NC2c1cc([N+](=O)[O-])cc([N+](=O)[O-])c1O` (centres undefined) stands 83.6% (inactive); under `N=C1/C(=C\c2ccc(OC(=O)c3ccccc3Cl)cc2)C(=O)N=C2SC(N3CCOCC3)=NN12`, 101% (inactive).
The result for `Nc1nc(C2C(=O)CCCC2=O)cs1` reads 97.5% (inactive); that for `O=C(Nc1c(F)c(F)c(F)c(F)c1F)NC1CCCCC1`, 93.3% (inactive).
The result for `O=C(O)c1ccccc1N=Nc1c(O)[nH]c2ccc([N+](=O)[O-])cc12` reads 86.8% (inactive); that for `CC(C)c1ccc(N2C(=O)C(Cl)=C(N3CCOCC3)C2=O)cc1`, 97.4% (inactive).
